From PubChem BioAssay AID651593 (National Center for Advancing Translational Sciences (NCATS), 2012)
Screen size: about 1,100 compounds; about 860 (78%) were called active. Another 19% or so got no clear call; they are omitted. The call rests on the fitted dose curve; in most records, active means well fitted activation curve with a large enough effect; inconclusive means small, poorly fitted or top-dose-only effect; inactive means flat fitted curve, though single readings scatter. So high a share suggests a set chosen from earlier hits. Some of the results follow.

Assay: qHTS of Nrf2 Activators: Hit Validation in Primary Assay; further: nearly all actives have a fitted effect of over 70% in size; on activation: 0% is about no effect
Settings: Nrf2/ARE reporter cell assay; Potency: activation; series mostly up to 46.1 µM; activation: at the top concentration
Summary of the method: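 Luminescence from Steady-Glo lysis reagent, read after 30 min, reported ARE-luciferase activity in AREc32_fluc stable cells. Compounds were tested at several concentrations, incubated 24 h at 37 °C with 5% CO2 following overnight seeding.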
Potency means the concentration at half of the fitted maximal effect.

Potency, active:
CCn1c(SCC(=O)N/N=C/C=C\c2ccco2)nc2ccccc21 1.84 µM, COc1cc(C=C2Cc3ccccc3C2=O)cc(OC)c1OC 9.2 µM, CCN(C(=O)Cn1nnc2sc(-c3ccccc3)cc2c1=O)c1cccc(C)c1 2.31 µM, Cc1cc(C)cc(NC(=O)/C=C/c2ccc([N+](=O)[O-])s2)c1 2.31 µM, Cc1cc(C)c2oc(-c3ccc(C)c(NC(=O)/C=C/c4ccco4)c3)nc2c1 2.91 µM, O=C(Nc1ccccc1C(=O)NCCc1ccccc1)c1ccco1 2.06 µM, Cc1ccc(S(=O)(=O)c2nc(S(C)(=O)=O)sc2N2CCOCC2)cc1 8.2 µM, COC(=O)c1ccccc1NC(=O)COc1ccccc1[N+](=O)[O-] 2.59 µM, O=c1nc2c(-c3ccccc3F)n[nH]n2c2ccccc12 2.59 µM, CCNc1nc(NCC)nc(N(C)/N=C/c2ccco2)n1 2.59 µM, FC(F)(F)c1cc(-c2ccco2)nc(NCc2ccco2)n1 11.6 µM, N/C(=N\OC(=O)c1ccccc1Cl)c1ccncc1 9.2 µM, CCn1c(=N)n(CC(=O)c2cccc([N+](=O)[O-])c2)c2ccccc21 2.31 µM, O=C(Nc1nc(-c2ccncc2)cs1)c1ccco1 4.11 µM, c1ccc(N2CC3CCc4ccccc4C3=N2)cc1 (configuration not stated) 5.8 µM, O=C(Nc1cccc(F)c1)c1cc(-c2ccco2)nc2ccccc12 2.06 µM, O=C(N/N=C/C=C/c1ccco1)c1cnccn1 9.2 µM, Cc1nc(NCc2ccco2)nc2c1C(=O)CC(C)C2 (configuration not stated) 1.84 µM, COC(=O)C1=C(C)N(C)C(=O)/C1=C\c1ccco1 2.06 µM, O=c1[nH]c(O)c(/C=C2\C=Nc3ccccc32)[nH]1 14.6 µM, COc1cc(-c2noc(-c3cccs3)n2)cc(OC)c1OC 13 µM, Cc1cccc(-c2nnc(-c3cccc4ccccc34)o2)c1 5.17 µM, O=C(Nc1ncnc2sc3c(c12)CCCCC3)c1ccco1 0.58 µM, O=C(N/N=C/C(Br)=C/c1ccccc1)c1ccc([N+](=O)[O-])cc1 18.4 µM, CC(=O)Oc1c(-c2ccco2)oc2ccccc2c1=O 0.651 µM, O=C(Nc1nc2c(ccc3ccccc32)s1)c1ccco1 1.16 µM, O=c1cc(-c2ccccc2)oc2ccc(Cl)cc12 3.26 µM, CC(C)Oc1ccccc1/C=N/Nc1ccccc1[N+](=O)[O-] 3.26 µM, Clc1nc2sccn2c1/C=N/n1cnc2ccccc21 2.59 µM, CC(C)N1C/C(=C/c2cccnc2)C(=O)/C(=C/c2cccnc2)C1 3.66 µM, O=C1N/C(=C\c2ccsc2)C(=O)N1Cc1ccc(F)cc1 1.64 µM, CN(C)CCN(C(=O)/C=C/c1cccs1)c1nc2c(F)cc(F)cc2s1 2.91 µM, C/C(=N\NC(=S)Nc1cccc(C)c1)c1ccco1 2.31 µM, Cc1ccc(S(=O)(=O)c2nc(S(C)(=O)=O)sc2N2CCC(C)CC2)cc1 20.6 µM, O=c1cc(COc2ccccc2[N+](=O)[O-])nc2sccn12 9.2 µM, COc1ccccc1Cc1c(-c2ccco2)nc2ccc(Cl)cn12 16.4 µM, c1ccc(CSc2nccc(-c3ccco3)n2)cc1 20.6 µM, O=c1oc2ccc(Br)cc2cc1-c1nc2ccccc2o1 23.1 µM, C/C(=N\Nc1ccc2nncn2n1)c1ccc(Cl)s1 3.66 µM, COc1ccc(Cc2c(-c3ccccc3)nc3c4ccccc4ccn23)c(C)c1 6.51 µM, Cc1cc(C)n(S(=O)(=O)/C=C/c2ccccc2)n1 4.61 µM, Brc1ccc(C2=CC(c3ccco3)n3nnnc3N2)cc1 (configuration not stated) 9.2 µM, C#CCSc1nnc(-c2sc3ccccc3c2Cl)o1 2.59 µM, O=C(Nc1ccccc1C(=O)N/N=C/c1ccco1)c1ccccc1 2.31 µM, O=C(c1ccc(S(=O)(=O)Cc2cc(F)ccc2F)c([N+](=O)[O-])c1)N1CCCC1 7.31 µM, Cc1ccc(-c2nc(C=Nc3ccc(O)cc3)c(O)o2)cc1 16.4 µM, Cc1cc(=O)oc2c(C(=O)/C=C/c3ccccc3)c(O)ccc12 2.59 µM, Cc1ccc(NC(=O)c2cc(=O)c3ccccc3o2)cc1 20.6 µM, COc1ccc(Cl)cc1NC(=O)CSc1c2c(nc3ccccc13)CCC2 18.4 µM, COC(=O)c1sccc1NC(=O)c1ccc(OC)c(OC)c1 4.61 µM

activation, inactive:
Oc1ccc(NCc2cccc(OCc3ccc(F)cc3)c2)cc1 21.5%, Cc1sc2ncnc(Sc3nnnn3-c3ccccc3)c2c1C 15.9%
